# In all, about 310,000 compounds went through this assay and about 14,000 (4.5%) showed an effect of 50% or more. The effect is printed as a negative number. The full list was thinned out, with strong results kept by preference.
# Biological target: human ether-à-go-go-related gene (hERG) potassium channel (human, UniProt Q12809)
# Assay: primary screen, population patch clamp on CHO cells stably expressing hERG; higher = less effect of the substance
# 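Also: peak tail current of the secondary pulse compared with the same well before compound.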
# Chain of human ether-à-go-go-related gene (hERG) potassium channel (Q12809 whole entry, looked up): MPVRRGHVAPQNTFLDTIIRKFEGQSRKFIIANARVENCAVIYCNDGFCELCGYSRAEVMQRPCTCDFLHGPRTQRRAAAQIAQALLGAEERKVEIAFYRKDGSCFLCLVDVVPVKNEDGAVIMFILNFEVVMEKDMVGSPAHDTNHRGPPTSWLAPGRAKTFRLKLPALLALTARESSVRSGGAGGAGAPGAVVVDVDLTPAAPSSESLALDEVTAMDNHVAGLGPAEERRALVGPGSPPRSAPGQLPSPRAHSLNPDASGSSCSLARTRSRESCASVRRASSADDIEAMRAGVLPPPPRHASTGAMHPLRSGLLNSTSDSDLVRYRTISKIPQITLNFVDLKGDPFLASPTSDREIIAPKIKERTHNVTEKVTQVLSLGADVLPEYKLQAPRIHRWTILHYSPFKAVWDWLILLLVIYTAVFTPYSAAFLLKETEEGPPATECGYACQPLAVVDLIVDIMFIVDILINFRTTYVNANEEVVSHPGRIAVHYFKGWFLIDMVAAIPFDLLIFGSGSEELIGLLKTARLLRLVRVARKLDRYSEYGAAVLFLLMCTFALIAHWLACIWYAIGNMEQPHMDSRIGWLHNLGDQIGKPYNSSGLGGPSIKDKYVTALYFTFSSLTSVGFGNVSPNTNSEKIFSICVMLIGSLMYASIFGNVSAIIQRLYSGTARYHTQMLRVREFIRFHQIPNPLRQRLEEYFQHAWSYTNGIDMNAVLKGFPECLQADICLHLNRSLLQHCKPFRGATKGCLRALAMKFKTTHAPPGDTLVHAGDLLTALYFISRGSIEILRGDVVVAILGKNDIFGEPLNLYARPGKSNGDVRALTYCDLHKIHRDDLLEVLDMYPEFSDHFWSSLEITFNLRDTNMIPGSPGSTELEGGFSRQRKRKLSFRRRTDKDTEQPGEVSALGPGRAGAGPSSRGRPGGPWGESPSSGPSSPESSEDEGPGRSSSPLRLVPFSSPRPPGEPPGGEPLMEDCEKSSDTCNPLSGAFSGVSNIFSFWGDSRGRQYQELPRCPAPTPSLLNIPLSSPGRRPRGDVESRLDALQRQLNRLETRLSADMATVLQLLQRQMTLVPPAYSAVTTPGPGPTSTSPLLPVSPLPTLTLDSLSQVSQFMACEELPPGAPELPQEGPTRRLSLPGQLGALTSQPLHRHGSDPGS
row,Compound,"hERG current change (%, negative = inhibition) at 10uM"
1,Cc1ccc(S(=O)(=O)CCC(=O)OCC(=O)c2c(N)n(CC(C)C)c(=O)n(C)c2=O)cc1,-27.9%
2,CC(C)(C)c1[nH]nc2c1C(C1C=CCCC1)C(C#N)=C(N)O2 (stereo not shown),-11%
3,CCCCN(C(=O)C1CCC1)c1c(N)n(CC(C)C)c(=O)[nH]c1=O,1.74%
4,Cc1ccc(S(=O)(=O)N2CCCCC2C(=O)N2CCN(C)CC2)cc1 (stereo not shown),18.1%
5,CCn1c(Cc2c(C)[nH]c3ccccc23)nnc1SCC(N)=O,13.4%
6,O=c1c2cccc3c2c(nn1CN1CCOCC1)-c1ccccc1-3,-11.5%
7,Cc1cc(C(=O)CSc2ncccn2)c(C)n1-c1cccc(F)c1,-5.48%
8,CC(=O)COc1ccc2c(-c3cccc([N+](=O)[O-])c3)cc(=O)oc2c1,-25.9%
9,O=C1CSC(c2ccccc2[N+](=O)[O-])N1CCc1ccccc1 (stereo not shown),-41%
10,Cc1c(/C=N/NC(=O)CNc2ccccc2)c2ccccn2c1C(=O)c1ccncc1,0.0344%
11,O=C(NCc1cccnc1)c1ccc(Cl)c(S(=O)(=O)N2CCCCCC2)c1,-36.2%
12,COCCn1c(SCC(=O)Nc2ccc3c(c2)CCC3)nc2ccccc2c1=O,4.46%
13,COc1ccc(-c2nnc(-c3ccc(N)cc3)o2)cc1,-5.64%
14,CCc1ccc(-c2nc(CN3CCC(C(=O)NCc4ccc(F)cc4)CC3)c(C)o2)cc1,-50.5%
15,CCOc1cccc(CN2CCC(n3nccc3NC(=O)CCCc3ccccc3)CC2)c1,-27.5%
16,CC(=O)c1ccc(Nc2ccc(-c3ccccc3C)nn2)cc1,-17.5%
17,O=c1cc(CN2CCN(S(=O)(=O)/C=C/c3ccccc3)CC2)c2ccc(O)cc2o1,-76.8%
18,CCCc1nc2oc3c(OCC)ncnc3c2c2c1COC(C)(C)C2,-13.2%
19,Cc1coc2cc3oc(=O)c(CC(=O)N4C[C@H]5C[C@@H](C4)c4cccc(=O)n4C5)c(C)c3cc12,-41.5%
20,CC1CN(CCCCOc2cccc(Oc3ccccc3)c2)CC(C)O1.O=C(O)C(=O)O (stereo not shown),-35.9%
21,Cc1ccccc1CNC(=O)C1CCN(c2nnc(N3CCCC3=O)s2)CC1,19.3%
22,COc1cc(OC)c(CN2CCCN(C)CC2)cc1Br,18.1%

row,Compound,"hERG current change (%, negative = inhibition) at 10uM"
1,N#Cc1c(-c2ccco2)cc(-c2ccc(F)cc2)nc1N,-2.08%
2,CCCCN(CC)CCCNC(=O)c1cc2c(=O)[nH]c3ccccc3c2s1,-0.682%
3,COc1cccc(CN(C)C(=O)c2cc(S(=O)(=O)NC3CCCCC3)ccc2C)c1OC,-4.41%
4,CC(C)Cn1c(N)c(C(=O)COC(=O)CCc2nc3ccccc3s2)c(=O)n(C)c1=O,-69.3%
5,CC(=O)O.COc1c(O)ccc(C2NC(=O)NC(C)=C2C(=O)Nc2ccccc2C)c1[N+](=O)[O-] (stereo not shown),31.9%
6,O=C(NCCC1=CCCCC1)c1c(O)nc2ccccn2c1=O,0.215%
7,CCn1ccnc1CN(C)Cc1cn(C)nc1-c1ccccc1F,13.2%
8,c1ccc2oc(-c3[nH]ncc3CN(Cc3ccncc3)CC3CCCO3)cc2c1 (stereo not shown),-22.6%
9,Cc1cccc(NC(=S)NC(C)C(c2ccccc2)N2CCN(C)CC2)c1C (stereo not shown),-50%
10,CCOC(=O)c1nn(-c2ccccc2)c2nnc(Cc3ccc(Cl)cc3)c(=O)n12,3.57%
11,CCOC(=O)c1cc(-c2ccccc2C)n(CC2CC(c3cccc([N+](=O)[O-])c3)=NO2)n1 (stereo not shown),0.113%
12,Cc1cccc(C)c1OCc1cc(C(=O)N(C)Cc2nc3ccccc3[nH]2)no1,-70.6%
13,O=[N+]([O-])c1ccc(N2CCN(Cc3ccc4c(c3)OCO4)CC2)nc1,-54.4%
14,CCOC(=O)C1CCCc2c1[nH]c1c(C(=O)O)cccc21 (stereo not shown),13.3%
15,COc1ccccc1N1CCN(CC(=O)c2ccc(F)cc2)CC1.Cl,15.7%
16,O=C(c1ccccc1)N1CCN=C1SCc1ccc([N+](=O)[O-])cc1,-56.4%
17,O=C(COC(=O)c1cc([N+](=O)[O-])ccc1N1CCOCC1)Nc1cccc(F)c1,-28.5%
18,COCC(=O)N1CCC(n2nccc2NC(=O)c2ccccc2OC)CC1,-1.85%
19,CCCCn1c(SCC(=O)NCc2ccco2)nc2c(sc3ccccc32)c1=O,-16.8%
20,CCN(CC)CCCNc1nc2cc(OC)c(OC)cc2c2nc(-c3ccccc3)nn12,-7.77%
21,Cc1cc2oc(=O)cc(CN3CCN(C/C=C/c4ccccc4)CC3)c2cc1O,-80.9%
22,CSc1nccc(N/N=C/c2ccccc2)n1,23.9%

row,Compound,"hERG current change (%, negative = inhibition) at 10uM"
1,O=C(Cn1ncc2c1-c1ccccc1OC2)N1CCN(Cc2ccccc2)CC1,-68.5%
2,COc1ccc(-c2cc(C(=O)N/N=C(\C)c3cccnc3)c3ccccc3n2)cc1,8.87%
3,Nn1c(SCC(=O)Nc2c(F)cc(F)cc2Br)nnc1C1CCCCC1,3.21%
4,CC(C)CCNS(=O)(=O)c1cc2c3c(c1)CCN3C(=O)CC2,2.2%
5,CCC1CCC(N2CCN(c3ccc(F)cc3)CC2)CC1 (stereo not shown),-52.1%
6,O=C(NCCc1cccc(Cl)c1)c1cc([N+](=O)[O-])ccc1Cl,-51%
7,O=C(COC(=O)CCCN1C(=O)c2ccccc2C1=O)Nc1ncc(Cl)cc1Cl,-9.74%
8,Br.COc1ccc(C(=O)Cn2c(=N)n(C)c3ccccc32)cc1,-28.8%
9,Cn1c(NNC(=O)c2cccc3ccccc23)cc(=O)n(C)c1=O,6.73%
10,N=c1c(C(=O)NCc2ccc(F)cc2)cc2c(=O)n3ccccc3nc2n1Cc1ccco1,-77.8%
11,O=C(NCCCn1ccnc1)c1ccc(N2CCCCC2)c([N+](=O)[O-])c1,-71.7%
12,O=C(CN1CCN(Cc2ccccc2)CC1)N/N=C\C=C/c1ccco1,-26.9%
13,Cn1c(CN2CCOCC2)nnc1SCC(=O)Nc1cccc(C(F)(F)F)c1,-1.04%
14,COc1ccc(CCNC(=O)COC(=O)/C=C/c2ccc(OCC#N)c(OC)c2)cc1OC,-17.1%
15,CN(CCc1cnn(C)c1)Cc1cn(C)nc1-c1ccccc1F,9.85%
16,Cn1c(=O)[nH]c(=O)c2c1nc(SCCN1CCOCC1)n2CCCc1ccccc1,-46.9%
17,COCCCNC(=O)[C@H](CSCc1ccccc1)N1Cc2ccccc2C1=O,-14.5%
18,CC(C)C(=O)NC(=S)Nc1ccccc1C(F)(F)F,10.4%
19,CCn1c(NCc2ccco2)nc2ccccc21,2.38%
20,CCOC(=O)CNc1ncnc2nc[nH]c12,9.53%
21,Cc1ccc2c(C)nc(N/C(N)=N/S(=O)(=O)c3ccc([N+](=O)[O-])cc3)nc2c1,-13.1%
22,O=C(CN1CCN(Cc2ccc3c(c2)OCO3)CC1)Nc1ccc2c(c1)OCO2,-72.5%

row,Compound,"hERG current change (%, negative = inhibition) at 10uM"
1,CN(C)CCSCc1nnc2n1-c1ccc(Cl)cc1C(c1ccccc1Cl)=NC2.c1ccccc1,-73.7%
2,C=CCNc1nc(NCCN2CCOCC2)nc(N2CCOCC2)n1,18.6%
3,Cc1cccc(N2CCN(S(=O)(=O)c3cc(-c4cc(C)no4)ccc3C)CC2C)c1 (stereo not shown),18.9%
4,COCCCNC(=O)c1ccc(Cn2c(=O)c3ccccc3n(CC(=O)NCc3ccco3)c2=O)cc1,6.71%
5,Cc1cc(C(=O)N/N=C/C=C/c2ccc(Br)cc2)n[nH]1,9.77%
6,CCn1c(NN=O)nc2ccccc21,15.6%
7,Cc1cc(=O)oc2cc(OCC(=O)N3CCN(C(=O)C4COc5ccccc5O4)CC3)ccc12 (stereo not shown),-53.6%
8,OC(COCc1cccs1)CN1CCN(c2ccccn2)CC1 (stereo not shown),-52.5%
9,CC(Sc1nc(-c2ccccc2)cc(C(F)(F)F)n1)C(=O)NCc1ccco1 (stereo not shown),10.2%
10,COc1ccc(C2c3[nH]c4ccccc4c3C[C@H]3C(=O)N(c4ccccc4C(=O)NCCN4CCOCC4)C(=O)N23)cc1 (stereo partly shown),-23.7%
11,CSCc1nnc2n1-c1ccc(Cl)cc1C(c1ccccc1)=NC2,-17%
12,O=C(Nc1ncc(Cc2ccccc2)s1)C1=NCCN1,6.81%
13,c1ccc2c(c1)Sc1ccccc1N2CC1CN2CCC1CC2 (stereo not shown),-53.1%
14,CCCCn1c(SCc2cccc([N+](=O)[O-])c2)nc2ccsc2c1=O,10%
15,O=C(NC(=O)N1CCCCC1)c1ccc(Cl)cc1,15.7%
16,COc1ccc(OC)c(C(=O)NC(CC(N)=O)c2ccc(N3CCC(Cc4ccccc4)CC3)c([N+](=O)[O-])c2)c1 (stereo not shown),-5.07%
17,O=S(=O)(Nc1cccc2cn[nH]c12)c1ccc(F)cc1,-5.83%
18,Cc1ccc(-n2c(SCC(=O)NCc3ccco3)nnc2-c2cccnc2)cc1,-60.8%
19,Cc1ccc(S(=O)(=O)N(CC(=O)NCc2ccccn2)c2ccc(Cl)cc2)cc1,-29.7%
20,Cl.O=C(O)CCNc1nc(-c2ccccc2)nc2ccccc12,2.17%
21,Cc1nc2nc(NC(=O)c3ccco3)nn2c(C)c1Cl,-1.18%
22,COC(=O)Cn1cc(C(=O)c2ccccc2F)c2ccccc21,-1.29%

# From article PMC4336329 (PLoS ONE, 2015)
